Unmarked numbers belong to inactive results. The source made the active and inactive calls. Unless noted, no stated cut-off is given here; in the data, active means inhibition above about 36%; inactive means the rest.

As usually defined, the inhibition is the relative decrease from the control value, in per cent.

For assay [1], the target named is Nuclear receptor coactivator 3 (Homo sapiens) (UniProt Q9Y6Q9). Nature of the assay: NCOA3 GAL4-fusion reporter inhibition – cell-based, luminescence, quadruplicate, confirmation (AID 588792;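 active means mean inhibition over 43.08%, the solvent-only control mean plus 3 SD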;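 further: 0% = DMSO treated cells and 100% = gossypol at 36 µM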). As to conditions: HEK293 GAL4-SRC3 luciferase reporter, at 3.6 µM, active compounds read high.
In assay [2] the test system is transactivating tegument protein VP16 (Human herpesvirus 1), Gal4-VP16 luciferase reporter. Nature of the assay: repression of VP16-driven luciferase reporter – cell-based, luminescence, high throughput, counter-screen for SRC3 inhibitor project (AID 588794; in the data active means inhibition above about 30%). As to conditions: mammalian cells, at 3.6 µM, active compounds read high.
Assay [3] addresses Nuclear receptor coactivator 1 (Homo sapiens) (UniProt Q15788). The experiment in a line: NCOA1 GAL4-fusion reporter inhibition – cell-based, luminescence, quadruplicate, confirmation (AID 588820;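 active means mean inhibition above 46.68%, the untreated control wells mean plus 3 SD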;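 further: 0% = DMSO wells and 100% = gossypol 36 µM treated wells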). As to conditions: HEK293 GAL4-SRC1 luciferase reporter, at 3.6 µM, active compounds read high. (In a reporter assay the amount or activity of a reporter protein is the signal.)
A short description of assay [4]: repression of VP16-driven luciferase reporter – cell-based, luminescence, high throughput, counter-screen for SRC1 inhibitor project (AID 588824; in the data active means inhibition above about 25%). The conditions noted are these: cell-based VP16 transactivation luciferase luminescence; at 3.6 µM; active compounds read high.
Assay [5] relates to transactivating tegument protein VP16 (Human herpesvirus 1). Nature of the assay: compounds suppressing VP16-driven luciferase signal – cell-based, luminescence, single concentration, counter-screen for SRC2 inhibitor project (AID 652007). As to conditions: cell-based VP16 transactivation luciferase reporter, at 8.9 µM, active compounds read high. For orientation: The purpose of a counterscreen is to sort out artefacts and off-target activity.

Assay [6] deals with Nuclear receptor coactivator 2 (Homo sapiens) (UniProt Q15596). The experiment in a line: inhibition of GAL4-SRC2 driven luciferase expression – cell-based, luminescence, HEK293, triplicate, confirmation (AID 652008;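 active means mean inhibition above 46.5%, the solvent-only control mean plus 3 SD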;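 further: 0% = DMSO-treated cells and 100% = Gossypol at 36 µM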). The conditions noted are these: HEK293 GAL4-SRC2 luciferase reporter, at 8.9 µM, active compounds read high.
Sequence of Nuclear receptor coactivator 2 (Homo sapiens) (Q15596 whole entry, looked up, the tested form may be a part): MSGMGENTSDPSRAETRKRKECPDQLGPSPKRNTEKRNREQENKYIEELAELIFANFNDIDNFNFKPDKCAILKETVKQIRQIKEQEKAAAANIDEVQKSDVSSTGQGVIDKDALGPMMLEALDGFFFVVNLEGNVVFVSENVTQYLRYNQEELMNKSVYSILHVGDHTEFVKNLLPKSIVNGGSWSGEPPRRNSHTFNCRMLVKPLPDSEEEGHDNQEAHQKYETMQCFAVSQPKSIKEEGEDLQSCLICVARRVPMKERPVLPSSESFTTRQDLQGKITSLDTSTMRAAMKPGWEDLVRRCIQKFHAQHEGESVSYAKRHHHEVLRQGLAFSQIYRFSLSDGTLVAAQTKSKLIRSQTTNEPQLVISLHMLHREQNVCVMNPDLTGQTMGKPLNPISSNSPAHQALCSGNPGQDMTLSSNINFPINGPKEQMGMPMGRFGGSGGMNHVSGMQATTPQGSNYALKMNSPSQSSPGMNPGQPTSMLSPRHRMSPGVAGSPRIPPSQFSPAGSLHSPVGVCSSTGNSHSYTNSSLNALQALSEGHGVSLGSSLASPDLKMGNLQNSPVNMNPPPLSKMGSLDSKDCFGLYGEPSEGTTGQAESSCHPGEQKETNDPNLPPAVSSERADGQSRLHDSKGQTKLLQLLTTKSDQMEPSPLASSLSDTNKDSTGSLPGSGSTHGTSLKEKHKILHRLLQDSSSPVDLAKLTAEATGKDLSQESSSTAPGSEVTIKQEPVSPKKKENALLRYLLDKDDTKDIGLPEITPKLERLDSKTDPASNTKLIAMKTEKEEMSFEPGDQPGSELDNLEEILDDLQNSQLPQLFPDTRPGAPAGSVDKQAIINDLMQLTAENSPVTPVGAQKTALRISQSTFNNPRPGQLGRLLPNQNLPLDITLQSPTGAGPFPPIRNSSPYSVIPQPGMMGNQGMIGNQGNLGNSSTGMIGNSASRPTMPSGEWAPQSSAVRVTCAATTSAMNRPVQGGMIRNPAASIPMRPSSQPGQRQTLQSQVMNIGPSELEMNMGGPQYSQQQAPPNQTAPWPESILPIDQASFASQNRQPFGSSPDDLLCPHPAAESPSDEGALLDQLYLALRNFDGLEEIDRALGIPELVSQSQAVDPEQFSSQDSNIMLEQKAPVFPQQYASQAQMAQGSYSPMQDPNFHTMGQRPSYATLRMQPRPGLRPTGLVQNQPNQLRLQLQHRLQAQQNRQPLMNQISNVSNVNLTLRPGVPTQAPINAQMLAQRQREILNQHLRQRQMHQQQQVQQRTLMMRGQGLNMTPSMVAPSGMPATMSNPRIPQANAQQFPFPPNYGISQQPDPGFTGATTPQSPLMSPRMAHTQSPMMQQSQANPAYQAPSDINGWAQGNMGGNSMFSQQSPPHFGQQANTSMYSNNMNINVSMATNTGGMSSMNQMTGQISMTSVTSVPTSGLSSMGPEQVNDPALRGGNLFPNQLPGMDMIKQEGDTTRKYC

Sequence of Nuclear receptor coactivator 1 (Homo sapiens) (Q15788 whole entry, looked up, the tested form may be a part): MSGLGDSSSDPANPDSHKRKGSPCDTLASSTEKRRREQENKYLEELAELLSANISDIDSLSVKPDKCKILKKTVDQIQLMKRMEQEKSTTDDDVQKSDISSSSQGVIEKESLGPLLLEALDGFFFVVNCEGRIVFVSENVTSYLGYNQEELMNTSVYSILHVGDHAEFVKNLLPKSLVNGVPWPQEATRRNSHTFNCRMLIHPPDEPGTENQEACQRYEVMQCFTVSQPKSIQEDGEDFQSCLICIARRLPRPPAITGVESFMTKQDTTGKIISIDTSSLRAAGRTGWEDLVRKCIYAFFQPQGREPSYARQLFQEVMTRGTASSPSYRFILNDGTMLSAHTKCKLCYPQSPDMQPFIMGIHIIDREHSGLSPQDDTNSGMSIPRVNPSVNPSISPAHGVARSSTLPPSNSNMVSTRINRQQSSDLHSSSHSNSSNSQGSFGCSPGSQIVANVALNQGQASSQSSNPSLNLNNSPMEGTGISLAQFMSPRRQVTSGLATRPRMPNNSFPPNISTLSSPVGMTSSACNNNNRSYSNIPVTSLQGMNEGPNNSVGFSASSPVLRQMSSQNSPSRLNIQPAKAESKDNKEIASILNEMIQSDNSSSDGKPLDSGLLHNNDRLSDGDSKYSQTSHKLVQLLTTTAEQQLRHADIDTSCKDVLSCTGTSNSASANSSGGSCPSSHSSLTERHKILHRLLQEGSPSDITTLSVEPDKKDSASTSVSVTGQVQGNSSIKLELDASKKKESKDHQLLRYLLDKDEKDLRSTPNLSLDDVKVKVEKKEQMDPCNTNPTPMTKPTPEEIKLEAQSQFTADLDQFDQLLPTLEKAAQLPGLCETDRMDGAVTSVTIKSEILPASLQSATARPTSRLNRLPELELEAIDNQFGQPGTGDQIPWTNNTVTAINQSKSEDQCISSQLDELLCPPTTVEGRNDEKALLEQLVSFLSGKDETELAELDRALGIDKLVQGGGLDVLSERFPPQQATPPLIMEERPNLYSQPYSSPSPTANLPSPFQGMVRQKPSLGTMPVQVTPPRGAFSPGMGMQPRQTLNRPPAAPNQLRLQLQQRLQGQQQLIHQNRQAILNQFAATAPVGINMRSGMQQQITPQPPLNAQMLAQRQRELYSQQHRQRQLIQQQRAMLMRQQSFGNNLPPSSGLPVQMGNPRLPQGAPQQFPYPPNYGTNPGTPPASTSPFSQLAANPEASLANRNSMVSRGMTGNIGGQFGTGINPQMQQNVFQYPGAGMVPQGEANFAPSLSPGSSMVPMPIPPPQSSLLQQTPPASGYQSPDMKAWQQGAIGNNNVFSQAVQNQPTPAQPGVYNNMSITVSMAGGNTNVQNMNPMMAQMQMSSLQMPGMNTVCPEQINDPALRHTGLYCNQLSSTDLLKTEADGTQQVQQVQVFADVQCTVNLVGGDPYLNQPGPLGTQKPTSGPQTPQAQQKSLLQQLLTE
Sequence of Nuclear receptor coactivator 3 (Homo sapiens) (Q9Y6Q9 whole entry, looked up, the tested form may be a part): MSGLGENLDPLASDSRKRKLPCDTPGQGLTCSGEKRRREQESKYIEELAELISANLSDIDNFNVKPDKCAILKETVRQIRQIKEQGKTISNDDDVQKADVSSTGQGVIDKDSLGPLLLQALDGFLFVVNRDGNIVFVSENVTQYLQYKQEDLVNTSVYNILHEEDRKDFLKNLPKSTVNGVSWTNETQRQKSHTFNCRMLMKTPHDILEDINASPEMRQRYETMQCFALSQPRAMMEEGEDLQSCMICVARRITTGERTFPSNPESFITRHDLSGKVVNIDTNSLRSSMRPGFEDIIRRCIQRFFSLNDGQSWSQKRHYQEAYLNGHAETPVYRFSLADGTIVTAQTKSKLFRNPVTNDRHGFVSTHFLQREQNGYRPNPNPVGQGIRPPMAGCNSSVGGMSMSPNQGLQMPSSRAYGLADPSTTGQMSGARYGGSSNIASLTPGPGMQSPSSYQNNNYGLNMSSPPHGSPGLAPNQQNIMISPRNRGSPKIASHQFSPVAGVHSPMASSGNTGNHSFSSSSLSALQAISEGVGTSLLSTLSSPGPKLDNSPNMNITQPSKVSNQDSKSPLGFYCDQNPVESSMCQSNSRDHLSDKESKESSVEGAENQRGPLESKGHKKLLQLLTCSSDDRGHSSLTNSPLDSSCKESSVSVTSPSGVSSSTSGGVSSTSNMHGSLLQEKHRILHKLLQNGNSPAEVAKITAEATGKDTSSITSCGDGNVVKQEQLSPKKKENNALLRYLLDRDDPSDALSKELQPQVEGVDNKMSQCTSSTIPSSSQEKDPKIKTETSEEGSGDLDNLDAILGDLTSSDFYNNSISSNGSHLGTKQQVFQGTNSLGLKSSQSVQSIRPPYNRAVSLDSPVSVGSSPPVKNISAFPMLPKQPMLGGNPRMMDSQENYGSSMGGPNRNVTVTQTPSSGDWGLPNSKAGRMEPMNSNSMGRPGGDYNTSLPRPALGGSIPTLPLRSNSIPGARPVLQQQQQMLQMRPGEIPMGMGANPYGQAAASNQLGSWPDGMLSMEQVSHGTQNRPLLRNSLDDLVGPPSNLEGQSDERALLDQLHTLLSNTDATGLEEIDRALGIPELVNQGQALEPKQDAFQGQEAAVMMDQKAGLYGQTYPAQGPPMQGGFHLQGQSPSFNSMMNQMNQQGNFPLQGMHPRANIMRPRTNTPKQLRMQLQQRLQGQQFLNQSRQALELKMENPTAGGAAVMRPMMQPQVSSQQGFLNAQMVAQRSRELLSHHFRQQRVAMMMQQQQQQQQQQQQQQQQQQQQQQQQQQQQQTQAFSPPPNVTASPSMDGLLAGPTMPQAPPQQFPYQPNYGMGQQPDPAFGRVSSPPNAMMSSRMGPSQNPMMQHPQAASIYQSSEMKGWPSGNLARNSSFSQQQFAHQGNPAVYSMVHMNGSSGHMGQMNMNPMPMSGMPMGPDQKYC

Turning to `c1ccc2c(-c3ccc4nncn4c3)cncc2c1`, the inhibition in assay [1] is 79% (active); in assay [2] it was 54.1% (active); in assay [3] it was 65.9% (active); in assay [4], 56.4% (active); in assay [5] it was -5.43%; in assay [6], 46.3%.
As to `CS(=O)(=O)N(CCC#N)Cc1ccc(/C=C2\C(=O)Nc3ccccc32)o1`, the inhibition is 55.2% (active) in assay [1]; 37.4% (active) in assay [2]; 52.9% (active) in assay [3]; 29.3% (active) in assay [4]; 4.75% in assay [5]; 11.8% in assay [6].
Turning to `OCCN(CCO)CC(O)COc1ccc(C23CC4CC(CC(C4)C2)C3)cc1` (stereo unspecified), the inhibition is 23.8% in assay [1]; 18.7% in assay [2]; 15.1% in assay [3]; 8.76% in assay [4]; 61.9% (active) in assay [5]; 81.9% (active) in assay [6].
In the case of `CN(C)c1ccc(C(=S)Nc2ccccc2)cc1`, the inhibition in assay [1] was 39.1%; in assay [2], 13.3%; in assay [3], -21.5%; in assay [4] it was -24.4%; in assay [5], -5.11%; in assay [6], 51.1% (active).
Consider `CCOc1cc(/C=C2\COc3ccccc3C2=O)cc(Br)c1OCC(=O)N(C)C`, for which the inhibition in assay [1] was 61.1% (active); in assay [2], 35.8% (active); in assay [3], 22.3%; in assay [4], 39.2% (active); in assay [5], 44.5% (active); in assay [6], 34%.
As to `O=[N+]([O-])c1ccc2ncnc(Nc3ccc4c(c3)OCCO4)c2c1`, the inhibition in assay [1] is 57.9% (active); in assay [2], 44.4% (active); in assay [3], 59.8% (active); in assay [4] it was 33.3% (active); in assay [5], 3.91%; in assay [6], 28.4%.
With `Cn1cc(C(=O)N/N=C/c2c(O)ccc3ccccc23)ccc1=O`, the inhibition in assay [1] was 52.8% (active); in assay [2], 42.4% (active); in assay [3] it was 49.5% (active); in assay [4], 44% (active); in assay [5], -10.3%; in assay [6], 26.8%.
With `COCC(C)n1c(C)cc(C(=O)COC(=O)c2cccn2C)c1C` (stereo unspecified), the inhibition in assay [1] was 9.47%; in assay [2], -13.8%; in assay [3], -58.2%; in assay [4], -61%; in assay [5] it was 48.1% (active); in assay [6] it was 57.2% (active).
For the compound `Cc1ccc2nc(-c3ccccc3)cn2c1`, the inhibition in assay [1] is 21.2%; in assay [2] it was -9.75%; in assay [3], -44.9%; in assay [4], -21.6%; in assay [5], 19.2%; in assay [6], 51.8% (active).
As to `CNc1ccc2ncc(-c3cccc(C(=O)N(C)C)c3)n2n1`, the inhibition was 72.2% (active) in assay [1]; 62.2% (active) in assay [2]; 72.4% (active) in assay [3]; 60.8% (active) in assay [4]; -12.3% in assay [5]; 42.7% in assay [6].
For `COc1ccc(/C=C2\CC/C(=C\c3ccc(OC)c(OC)c3)C2=O)cc1OC`, the inhibition was 30.9% in assay [1]; 10.7% in assay [2]; 16.2% in assay [3]; 16.9% in assay [4]; 41.5% (active) in assay [5]; 77.9% (active) in assay [6].
For `Clc1ccc(CSc2nnc(-c3ccncc3)o2)cc1`, the inhibition was 48.3% (active) in assay [1]; 30.9% (active) in assay [2]; 43.3% in assay [3]; 32.8% (active) in assay [4]; -11.8% in assay [5]; 28.8% in assay [6].
On to `Cc1ccccc1C(=O)N1CCN(c2ccc(NC(=O)CSc3ccc(Cl)cc3)cc2)CC1`, for which the inhibition in assay [1] was 46.2% (active); in assay [2] it was 45.8% (active); in assay [3], 46.8% (active); in assay [4] it was 38.8% (active); in assay [5], 18.4%; in assay [6], 51.5% (active).
As for `COCCNc1nc(Oc2cncc(Cl)c2)c2sccc2n1`, the inhibition in assay [1] was 42.1%; in assay [2] it was 29.7% (active); in assay [3], 44.3%; in assay [4], 32.8% (active); in assay [5], 16.6%; in assay [6] it was 45.5%.
With `C=Cc1ccc(CC2(C)C(=O)Nc3ccc(-c4cccnc4)cc32)cc1` (stereo unspecified), the inhibition in assay [1] was 45.2% (active); in assay [2], 38% (active); in assay [3], 53.8% (active); in assay [4], 31.1% (active); in assay [5], 2.06%; in assay [6], 35%.
In the case of `C=CCn1c(C)cc(C2=NNC(=NC(C)(C)C)SC2)c1C`, the inhibition in assay [1] was 28.8%; in assay [2], 33.7% (active); in assay [3], -25.9%; in assay [4], -16.9%; in assay [5], 17.8%; in assay [6], 63% (active).
As for `S=C(c1ccc(-c2ccccc2)cc1)N1CCOCC1`, the inhibition in assay [1] was 9.3%; in assay [2] it was 4.1%; in assay [3], 33.3%; in assay [4] it was -6.87%; in assay [5], 10.2%; in assay [6], 79.1% (active).
In the case of `Cc1csc(SCC(=O)Nc2cccc3nsnc23)n1`, the inhibition in assay [1] was 66.3% (active); in assay [2], 35.1% (active); in assay [3] it was 57.9% (active); in assay [4], 37.7% (active); in assay [5], -58.8%; in assay [6], 19.4%.
Consider `COc1cccc(NC(=O)Nc2nc(-c3ccc(OC)c(OC)c3)cs2)c1`, for which the inhibition was 81.3% (active) in assay [1]; 73.5% (active) in assay [2]; 37.4% in assay [3]; 74% (active) in assay [4]; 89.7% (active) in assay [5]; 92.9% (active) in assay [6].
For the compound `O=C(CCCN1C(=O)/C(=C/c2ccccc2Cl)SC1=S)NNC(=O)c1ccc(Cl)cc1Cl`, the inhibition in assay [1] was 55% (active); in assay [2], 32.6% (active); in assay [3] it was 37.1%; in assay [4], 33% (active); in assay [5], 76.7% (active); in assay [6], 92.4% (active).
Turning to `CCN(CC)c1ccc(/C=N/NC(=O)c2nnn(-c3nonc3N)c2C(C)C)c(O)c1`, the inhibition was 77.3% (active) in assay [1]; 72.6% (active) in assay [2]; 68.7% (active) in assay [3]; 65.5% (active) in assay [4]; -10.2% in assay [5]; 29.9% in assay [6].

These data come from PubChem BioAssay.
